Source: PubChem
Compounds with a hit are over-represented: about 2.2% of the library has one in this group of screens.
CHRM4 PAM – human M4 muscarinic receptor positive allosteric modulators, primary screen, CHO-K1 cells, Fluo-8 calcium fluorescence | Muscarinic acetylcholine receptor M4 (Homo sapiens), P08173 | CHO-K1 hM4/Gqi5, ACh EC20; 0% = ACh EC20, 100% = maximal ACh | activation, % at 3 µM | hit rate 0.4% among 360,000 | AID 624126, 2012;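 active means activation above its plate's cutoff, the mean activation of sample wells plus 3 SD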
Target sequence (P08173 whole entry, looked up): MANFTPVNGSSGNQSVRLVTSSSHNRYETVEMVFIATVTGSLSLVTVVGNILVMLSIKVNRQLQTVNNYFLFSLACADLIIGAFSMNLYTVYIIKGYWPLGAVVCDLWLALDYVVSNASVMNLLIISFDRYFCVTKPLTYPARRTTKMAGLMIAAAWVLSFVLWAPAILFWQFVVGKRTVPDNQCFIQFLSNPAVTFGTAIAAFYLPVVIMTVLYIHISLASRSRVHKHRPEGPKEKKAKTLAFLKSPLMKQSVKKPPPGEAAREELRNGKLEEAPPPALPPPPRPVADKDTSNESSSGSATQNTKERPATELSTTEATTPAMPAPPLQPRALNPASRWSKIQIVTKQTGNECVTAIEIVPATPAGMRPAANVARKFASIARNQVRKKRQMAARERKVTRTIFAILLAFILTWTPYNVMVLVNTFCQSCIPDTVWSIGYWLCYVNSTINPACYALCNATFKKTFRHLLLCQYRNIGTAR
CHRM4 antagonist – human M4 muscarinic receptor antagonists, primary screen, CHO cells, Fluo-8 calcium fluorescence; CHO-hM4 cells, ACh EC80; inhibition, % at 3 µM; hit rate 0.73% among 360,000; AID 624125, 2012;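 active means inhibition above its plate's cutoff, the mean inhibition of sample wells plus 3 SD, cut at about 27% in these data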;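 further: 0% = acetylcholine EC80 with DMSO and 100% = DMSO without agonist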
M1 PAM – human M1 muscarinic receptor positive allosteric modulators, primary screen, CHO-K1 cells, Fluo-8 calcium fluorescence, 1536-well; Muscarinic acetylcholine receptor M1 (Homo sapiens), P11229; CHO-K1 hM1, ACh EC20; 0% = ACh EC20, 100% = maximal ACh; activation, % at 3 µM; hit rate 0.088% among 360,000; in the data active means activation above about 19%, passing the limit was not always enough
M1 antag – human M1 muscarinic receptor antagonists, primary screen, CHO-K1 cells, Fluo-8 calcium fluorescence, 1536-well. CHO-K1 hM1, ACh EC80 antagonist. hit rate 1.3% among 360,000. inhibition, % at 3 µM. Muscarinic acetylcholine receptor M1 (Homo sapiens), P11229;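 active means percent inhibition above its own plate's cutoff, namely the mean of that plate's compound wells plus 3 SD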;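 further: peak over basal fluorescence ratio during 140 s after agonist addition; 0% = ACh EC80 plus DMSO and 100% = DMSO alone without agonist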
CHRM4 agonist – human M4 muscarinic receptor agonists, primary screen, CHO-K1 cells, Fluo-8 calcium fluorescence; CHO-K1 hM4/Gqi5; vehicle 0%, full acetylcholine response 100%; activation, % at 3 µM; hit rate 0.14% among 360,000; AID 624127, 2012;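 active means activation above the run mean over all test wells plus 3 SD, cut at about 32% in these data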;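 further: peak over basal fluorescence ratio per well then scaled between controls; 0% = DMSO wells and 100% = acetylcholine at EC100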
CHRM1 agonist – human M1 muscarinic receptor agonists, primary screen, Fluo-8 calcium fluorescence, CHO-K1 cells, HTS; hit rate 0.33% among 360,000; activation, % at 3 µM; Muscarinic acetylcholine receptor M1 (Homo sapiens), P11229; CHO-K1 hM1, agonist mode; 0% DMSO, 100% acetylcholine EC100;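 active means activation above the run's mean compound activation plus 3 SD, cut at about 16% in these data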;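 further: peak over basal fluorescence ratio within a 140 s kinetic read after compound addition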
* hit, by the source's call; x = no result given.

SMILES	CHRM4 PAM	CHRM4 antagonist	M1 PAM	M1 antag	CHRM4 agonist	CHRM1 agonist
COCCCNC(=S)NNC(=O)c1ccoc1C	4	4	0	5	0	-3
CCCN1CCN(CCCNC(=O)c2ccc3c(Cl)c4c(nc3c2)CCCC4)CC1	2	-6	-29	34*	0	-14
C=CCC1(CC=C)CCCN1C(=O)CC1C(=O)NCCN1Cc1cccc(OC)c1OC (configuration not stated)	0	-8	10	-11	1	-4
CCOC(=O)C1CCCN(Cc2nc(Cc3cccc(F)c3)no2)C1 (configuration not stated)	-1	-1	-8	-3	1	33*
O=C(c1ccc2c(c1)OCO2)C1CCCN(Cc2ccc3cccc(F)c3n2)C1 (configuration not stated)	-6	-10	-28	21	2	-11
CC(C)CCNC(=O)Nc1ccc2c(c1)N(C)C(=O)CS2	-6	-8	-11	33*	5	0
C(=C\c1ccccc1)/CN1CCN(Cc2nc(Cc3ccccc3)no2)CC1	-18	9	-31	43*	2	-12
C(#Cc1ccccc1)C[N+]1(CC#Cc2ccccc2)CCCC1	-17	14	-23	39*	1	-10
O=C(CN1CCOCC1)Nc1nc(-c2ccccc2)cs1	-9	-1	5	-7	13	-2
O=C(/C=C/c1ccc2c(c1)OCO2)N1CCOCC1	4	2	5	-23	1	-2
CCCCCCn1c2c(c(=N)c3c1CCC3)CCC2	9	10	3	4	2	-13
CC(=O)c1ccc(S(=O)(=O)Nc2ccc(C(=O)NCC(c3cccs3)N3CCOCC3)cc2)cc1 (configuration not stated)	9	-24	4	-14	2	-2
CC(NC(=O)Nc1ccc([N+](=O)[O-])cc1)C(c1cccs1)N1CCCC1 (configuration not stated)	-1	-9	-4	7	50*	16
C=C1SC(Nc2c(C)cccc2C)=NC12CCCCC2	-15	29*	-25	66*	-1	-8
CC(=O)c1ccccc1OC(=O)c1ccco1	23*	-13	16	-9	1	7
CN(C)CC/C=C1/c2ccccc2Sc2ccc(Cl)cc21	-19	99*	-25	99*	9	-4
CN(C)S(=O)(=O)c1ccc(C(=O)NC2CCCc3ccccc32)cc1 (configuration not stated)	-3	9	8	-5	1	-7
N#Cc1cccc(C(=O)OCC(=O)N2CCCc3ccccc32)c1	19	-13	23	-12	3	1
Cc1ccccc1N=C1NC(=O)/C(=C/c2cccn2C)S1	-6	6	-3	-5	1	-1
OC(CNCCC1C=Nc2ccccc21)Cn1c2ccc(Cl)cc2c2cc(Cl)ccc21 (configuration not stated)	-11	37*	14	-6	18	2
CCCCN(CC)Cc1c(O)ccc2c(-c3ccccc3)cc(=O)oc12	-26	28*	-6	24	0	-7
Cc1ccccc1NC(=O)CN1C(=O)NC2(CCc3ccccc32)C1=O (configuration not stated)	6	-8	7	-7	1	0
Cc1ccc(-n2c3nc(=O)[nH]c(=O)c-3cc3cc([N+](=O)[O-])ccc32)cc1C	2	-21	-28	30*	0	-10
O=C(CS(=O)(=O)Cc1ccccc1)Nc1nc2ccccc2s1	0	9	11	-7	3	0
Cc1ccccc1C(=O)N1CCN(c2ccc(NC(=O)CSc3ccc(Cl)cc3)cc2)CC1	-11	27*	-9	33	19	2
SMILES	CHRM4 PAM	CHRM4 antagonist	M1 PAM	M1 antag	CHRM4 agonist	CHRM1 agonist
Cc1ccc(S(=O)(=O)N2C[C@@H]3CCCC[C@@H]3[C@@H](C)[C@H]2c2cn(Cc3ccccc3)c3ncccc23)cc1	-4	-4	29*	-2	0	4
CC(NC(=O)COC(=O)Cn1cnc2ccccc2c1=O)C1CC2CCC1C2 (configuration not stated)	-7	1	4	-3	2	-7
Cn1c(SCc2cccc([N+](=O)[O-])c2)nc2ccccc2c1=O	6	-5	-13	36*	7	0
C=CCSc1nc2ccccc2c(=O)n1C1CCOC(C)(C)C1 (configuration not stated)	-1	-1	4	-4	-1	-3
CCC(=O)N1CCN(c2ccc(NC(=S)NC(=O)c3cccc([N+](=O)[O-])c3)cc2)CC1	-1	9	-3	12	2	-1
Nc1c(C(=O)N2CCOCC2)sc2nc3c(cc12)CCC3	15	35*	5	-4	2	-2
CCC(=O)NCCc1nc2cc(NC(=O)Nc3ccccc3)ccc2n1C	2	-1	3	-8	0	-2
COC(=O)C1CCN(c2cc(=O)n(Cc3ccc(F)cc3)c(=O)[nH]2)CC1	-6	3	8	-11	1	-1
NS(=O)(=O)c1cccc(NC(=O)c2cccs2)c1	2	-9	15	-20	0	-2
C#CCN1C(=O)S/C(=C/C=C/c2ccc(N(C)C)cc2)C1=O	-1	9	-18	47*	8	36*
COCCOC(=O)C1=C(C)NC(=O)NC1c1ccc(-c2ccc(F)cc2)o1 (configuration not stated)	-5	0	5	0	2	-3
CCN(CC)CCOC(=O)c1ccccc1Br	-10	-4	-29	10	1	-16
O=C(Nc1cccc(N2C(=O)C=CC2=O)c1)c1cccs1	1	5	8	-4	3	-5
CCN(CC)CCn1c2c(c(SCC(=O)Nc3ccc(C)c(F)c3)nc1=O)CCCC2	-4	0	-26	50*	0	-8
O=C(CN1C(=O)C(=O)c2ccccc21)NCCc1ccccc1	-2	-5	12	-10	2	1
N#C/C(=C\c1ccccc1[N+](=O)[O-])c1nc(C2CC2)cs1	-17	0	-3	7	1	-8
CCOc1ccc(CC(=O)C2C(=O)CCCC2=O)cc1OCC	8	-2	11	-14	0	-3
CCOC(=O)C1CCCN(CCC(=O)Nc2cc(OC)ccc2OC)C1 (configuration not stated)	-3	-4	1	-5	0	16*
C[C@@]12C(=O)Nc3cc(F)c(F)cc3C(=O)N1[C@H]1c3ccccc3OC[C@@H]1[C@@H]2c1ccccc1	-15	71*	-32	79*	2	-6
